# Compound activity deposited in PubChem BioAssay by several laboratories.
# CYP2C9 inhib: blockers of cytochrome P450 2C9 activity – biochemical, luminescence, ADME assay, primary screen; AID 777, 2007; CYP2C9 Supersomes, luciferin-H conversion; inhibition, % at 5 µM; 20% of 96,000 active;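 active means blocking of liver enzyme CYP2C9 beyond about 50% at 5 µM, limit read from the data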
# E-sel TNF inh: E-selectin induction blockers in HUVEC – imaging, immunofluorescence, high content, primary screen. AID 1246, 2008. HUVEC TNFa-induced E-selectin immunofluorescence. 0.71% of 120,000 active. inhibition, % at 2 µM;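 active means inhibition above the batch mean plus 3 SD, and confirmed as a hit on visual image review, cut at about 43% in these data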;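 further: 0% = TNF-stimulated DMSO wells and 100% = unstimulated control wells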
# CYP2C19 act: human CYP2C19 activators, primary screen, biochemical, luminescence | 96,000 tested, under 10 active | activation factor at 5 µM | recombinant CYP2C19, luciferin-H EGE luminescence; stronger effect = higher value; 0 = fully inhibited enzyme, 1 = untreated enzyme | Cytochrome P450 2C19 (Homo sapiens), P33261;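 active means activation factor of at least 2 at 5 µM in the primary screen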;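 further: 0 = wells with 2.5 mM tranylcypromine and 1 = vehicle-only wells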
# Target sequence (P33261 whole entry, looked up): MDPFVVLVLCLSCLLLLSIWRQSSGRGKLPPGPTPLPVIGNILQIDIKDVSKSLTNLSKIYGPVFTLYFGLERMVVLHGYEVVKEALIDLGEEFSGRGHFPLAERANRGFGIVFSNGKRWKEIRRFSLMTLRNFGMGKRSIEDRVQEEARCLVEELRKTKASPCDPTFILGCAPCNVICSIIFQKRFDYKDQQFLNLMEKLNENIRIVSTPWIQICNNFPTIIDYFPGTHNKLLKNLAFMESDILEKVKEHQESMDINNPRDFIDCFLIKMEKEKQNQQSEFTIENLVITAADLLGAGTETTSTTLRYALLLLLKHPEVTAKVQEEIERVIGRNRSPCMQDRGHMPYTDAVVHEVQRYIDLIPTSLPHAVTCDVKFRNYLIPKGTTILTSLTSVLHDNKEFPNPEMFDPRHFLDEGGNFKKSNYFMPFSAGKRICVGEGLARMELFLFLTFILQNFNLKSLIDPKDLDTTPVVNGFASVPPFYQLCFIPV
# F-actin modifier: modifiers of F-actin cytoskeleton organization, primary screen, imaging, HUVEC, phalloidin staining, high-content imaging. HUVEC TNFa F-actin phalloidin imaging. 0.18% of 91,000 active. inhibition, % at 2 µM;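 active means inhibition above the batch mean plus 3 SD and confirmed as a hit by visual image inspection, cut at about 30% in these data, passing the limit was not always enough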
# CYP2C19 inhib: blockers of cytochrome P450 2C19 activity – biochemical, luminescence, ADME assay, primary screen; AID 778, 2007; CYP2C19 Supersomes, luciferin-H EGE luminescence, 30 min; 21% of 96,000 active; inhibition, % at 5 µM; P33261;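 active means CYP2C19 inhibition above a set limit at 5 µM in the primary screen, cut at about 50% in these data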;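 further: plate controls were negative control wells for no effect and 2.5 mM tranylcypromine positive control for full effect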
# CYP2C9 activ: human CYP2C9 activators, primary screen, biochemical, luminescence; Cytochrome P450 2C9 (Homo sapiens), P11712; recombinant CYP2C9, luciferin-H conversion; stronger effect = higher value; factor 1 = untreated enzyme, 0 = blocked; activation factor at 5 µM; 1.4% of 96,000 active;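 active means activation factor of 2 or more for CYP2C9 at a 5 µM dose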;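 further: 0 = sulfaphenazole-blocked wells and 1 = vehicle-only wells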
# An asterisk follows results filed as active; / = not tested or not shown. In the library only some 22% were active in any assay of this set; here they are far more common.
SMILES,CYP2C9 inhib,E-sel TNF inh,CYP2C19 act,F-actin modifier,CYP2C19 inhib,CYP2C9 activ
Cc1ccc(S(=O)(=O)N(C#N)c2nc(C)cc(C)n2)cc1,1.2,/,1,0.9,-3.5,1
CCN(Cc1cc2cc(OC)ccc2[nH]c1=O)C(=O)c1ccncc1,68.5*,-21.4,0.3,12.6,73.6*,0.3
O=C(Nc1ccc(N2CCOCC2)cc1)Nc1cnsn1,-4.9,9.5,1,12.7,2.1,1
Cc1cc(NC(=O)C23CCC(C)(C(=O)O2)C3(C)C)no1 (stereo not drawn),-13.6,19.3,1.1,-17.5,-6.8,1.1
NS(=O)(=O)c1ccc(Nc2nc(-c3ccc(O)cc3)cs2)cc1,86.5*,-10.0,0.6,-6.3,36.2,0.1
O=C(c1ccccc1Oc1ccccc1)N1CCN(c2ccccc2F)CC1,90.1*,-4.2,0.2,-12.1,78.8*,0.1
CCCCn1cnc2cc(NCc3cccc(OC)c3O)ccc21,0.7,-11.9,0.6,-5.9,44.5,1
CCOc1cc(CNCc2ccncc2)cc(Br)c1OCc1ccccc1F,91.1*,-18.5,0.1,13.6,85.1*,0.1
CN(C)c1nc(SCC#N)nc(N(C)C)n1,/,0.5,/,-13.3,/,/
COc1cc(C2c3c(-c4ccccc4)n[nH]c3C(=O)N2c2ccccc2)ccc1O (stereo not drawn),91.9*,/,0.2,-32.6,76.9*,0.1
COc1cccc(CSc2nnc(C(F)(F)F)n2Cc2ccc(F)cc2)c1,61.0*,21.3,0.6,35.6,39.4,0.4
Cc1ccc(NC(=O)CCC(=O)NNC(=O)c2cccs2)cc1C,8.9,7.7,1,1.5,4.7,0.9
O=C(Nc1ccccc1C(=O)OCc1nnc(-c2ccccc2)o1)c1ccco1,95.3*,3.9,0.2,-14.9,75.7*,0
CC(CN1CCCCC1)OC(=O)C(C)(c1ccccc1)c1ccccc1 (stereo not drawn),67.5*,3.8,0.5,-0.1,54.4*,0.3
CC(C)(C)n1nnnc1CN1C2CCC1CC(NC(=O)Nc1ccccc1)C2 (stereo not drawn),53.3*,/,0.9,8.6,8.1,0.5
Cc1nnc(SCC(=O)NCc2cccs2)n1-c1ccccc1,25.7,-0.4,0.5,/,46.8,0.7
COc1ccc(-c2cc(C(F)(F)F)n3ncc(C(=O)NCC4CCCO4)c3n2)cc1 (stereo not drawn),44.4,11.8,0.8,4.0,20.2,0.6
COc1ccc(NC(=O)c2ccc(CN(c3cc(Cl)ccc3C)S(=O)(=O)c3ccccc3)cc2)cc1OC,65.8*,-13.2,0.8,11.5,23.7,0.3
O=C1CC(c2ccco2)Cc2nc(N3CCc4ccccc4C3)ncc21 (stereo not drawn),97.8*,-10.5,0.1,5.3,95.0*,0
O=C(NCc1ccco1)c1cc2ccc(O)cc2oc1=O,92.6*,-6.8,0,-2.8,96.6*,0.1
Cc1ccc(-c2csc(NC(=O)CSc3nc4ccccc4o3)n2)cc1,/,12.4,/,/,/,/
Cc1nc(-c2cccnc2)sc1C(=O)Nc1cccc(C(F)(F)F)c1,-89.1,23.6,0.5,52.3*,47.7,1.9
Cc1cccc(N2CCN(C(=O)c3cccn4c(=O)c5c(C)c(C)sc5nc34)CC2)c1C,96.0*,1.2,0.1,/,92.4*,0
COc1ccc(C(=O)NC(Cc2ccccc2)c2ccc3c(c2)OCCCO3)cc1 (stereo not drawn),56.7*,-14.4,0.8,-13.4,21.3,0.4
O=S(Cc1ccc(Br)cc1)Cc1nnc(SCc2c(F)cccc2Cl)n1-c1ccccc1 (stereo not drawn),/,-9.3,/,/,/,/
SMILES,CYP2C9 inhib,E-sel TNF inh,CYP2C19 act,F-actin modifier,CYP2C19 inhib,CYP2C9 activ
O=S(=O)(c1ccc(Cl)s1)N1CCN(Cc2ccccc2)CC1,61.1*,-25.5,0.2,/,84.3*,0.4
Cc1ccc(C(=O)n2nc(-n3cccc3)c3c(C)cc(C)nc32)cc1,/,-36.3,/,/,/,/
COc1ccccc1NC(=O)CCNC(=O)Cn1ccc2ccccc2c1=O,17.0,/,1,12.8,1.3,0.8
CC(C)c1c(C#N)c(N)nc(SCC(=O)c2cc3ccccc3oc2=O)c1C#N,92.5*,-9.7,0.9,/,6.8,0.1
Cc1ccc(OCC(=O)NC(=S)Nc2ccc(Br)c(C)n2)cc1,0.6,-34.5,1.1,23.4,-6.3,1
O=C(CCNC(=O)c1ccccc1Cl)Nc1ccc(Cl)c(C(F)(F)F)c1,/,5.4,/,/,/,/
CC(=O)N1CCN=C1SCc1ccc(Br)cc1,62.1*,/,0.5,5.0,53.8*,0.4
CCOC(=O)N1CCN(C(=O)c2ccccc2-c2ccccc2)CC1,/,-31.8,/,-0.7,/,/
Cc1ccc(C2C3=C(CCCC3=O)Nc3nc(SCC(=O)NCc4ccco4)[nH]c(=O)c32)cc1 (stereo not drawn),0.7,15.6,1.2,6.0,-15.5,1
CC(Sc1nnc(Cc2cccs2)n1C1CCCCC1)C(=O)N1CCc2ccccc21 (stereo not drawn),76.1*,17.7,0.2,-1.5,77.6*,0.2
Cc1ccc(CN2CN(S(=O)(=O)c3cccs3)c3nc4ccccc4nc32)cc1,55.8*,-20.0,1.1,-29.6,-5.7,0.4
Cc1cc(C(=O)OCC(=O)Nc2cc(C)on2)c2ccccc2n1,21.2,2.0,0.4,-41.8,55.9*,0.8
c1ccc2[nH]c(CN3CCCCC3)nc2c1,11.5,-27.7,0.6,18.7,42.6,0.9
O=C(c1ccc(NS(=O)(=O)c2cccs2)cc1)N1CCCCC1,/,-14.5,/,-1.2,/,/
COC(=O)c1ccc(C(=O)OC)c(NC(=O)COC(=O)C2CCCCC2)c1,35.3,7.5,0.8,-33.7,24.7,0.6
c1csc(CSc2nc3ccccc3s2)c1,8.9,-13.2,0.6,/,44.8,0.9
C=CCn1c(Cc2cccs2)nnc1SCC(=O)c1ccc2ccccc2c1,26.9,-2.8,0.4,-7.6,55.1*,0.7
Cc1ccc(NC(=O)CCC(=O)n2nc(C)cc2C)c(C)c1,-24.1,-13.2,1.1,1.5,-5.0,1.2
Cc1ccc(C2=CC(c3cccs3)n3nnnc3N2)cc1 (stereo not drawn),81.5*,-29.1,0,-10.5,97.4*,0.2
O=C(NCCc1cccs1)C12CN(Cc3ccccc3)CC1C(c1cccc([N+](=O)[O-])c1)=NO2 (stereo not drawn),72.6*,/,0.5,4.4,49.9,0.3
Cc1ccc2nc(SCc3ccccc3)c(C=O)c(=O)n2c1,/,15.6,/,/,/,/
COc1ccccc1CNC(=O)C(CCSC)NS(=O)(=O)c1ccc2c(c1)oc(=O)n2C (stereo not drawn),3.9,/,0.1,16.2,90.7*,1
Cc1ccc(N2C(=O)CC(N3CCN(C)CC3)C2=O)cc1 (stereo not drawn),/,8.6,/,-0.9,/,/
S=C(c1ccc(-c2ccccc2Cl)o1)N1CCCCC1,/,-13.2,/,/,/,/
COc1ccc(C(=O)Nn2c(CCC(=O)O)ccc2-c2ccc(C)cc2)cc1OC,/,-27.2,/,/,/,/
